From PubChem BioAssay
Rows were chosen to be rich in hits. Some 1.3% of all compounds tested hit in one or more screens of this group.
Mito fusion yeast = blocks mitochondrial division or promotes mitochondrial fusion; S. cerevisiae fusion-defective mutant growth rescue, CellTiterGlo 48 h; Potency, µM (series often up to 46.1 µM), for inactives: top-dose growth rescue (activation), usual class: activators; 320,000 tested, 0.23% active; further: potency means the concentration at half of the fitted maximal effect; % of control where 0% means no effect; nearly all actives have a fitted effect of over 45% in size
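Temperature-sensitive fusion-defective S. cerevisiae (e.g. fzo1-1, mgm1-5) were grown with compound in YPEG medium (3% ethanol, 3% glycerol) for 48 hours at 37C. Growth rescue was measured as viability by CellTiterGlo luminescence after 10 minutes at ambient.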
IL-2 act = IL-2 activation; 360,000 tested, 0.065% active; AID 652025; activation, % (series mostly up to about 46 µM); IL-2 activation reporter assay, cell-based qHTS; stimulated with anti-CD3/CD4/CD28 beads; in transgenic mouse T cells; in the data active means activation above about 50%; inconclusive means mostly about 30% to 49%; further: 0% is about no effect
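First, unstimulated transgenic mouse T cells were exposed to compound for 60 min. Next, anti-CD3/anti-CD4-coated beads with anti-CD28 were added. Finally, after 18 h at 37 degrees C, EGFP and DsRed were imaged.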
BRCA1 expr up = activators of BRCA1 expression | MCF7-BRCA1-FFLuc reporter, luminescence, 48 h; response scale: scaled: vehicle 0%, 10 µM genistein 100% | Potency, µM (top dose mostly 46.1 µM), inactives show at the top dose activation, usual class: activators | 380,000 tested, 1.1% active; further: potency means the concentration at half of the fitted maximal effect; nearly all actives have a fitted effect of over 80% in size
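Quantitative HTS in MCF7 cells stably reporting BRCA1 expression via firefly luciferase. Compound treatment lasts 48 h at 37 °C in phenol-red free MEM. Activation is expressed relative to genistein at 10 microM and DMSO.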
TCR activator = T cell receptor activation | 330,000 tested, under 10 active | primary human leukocytes, anti-CD3, IL-2 HTRF, 48 h | Potency, µM (titrated, usually from 9.22 µM), without a hit: at the top dose activation of IL-2 secretion, usual class: activators | AID 504894; further: % of control where 0% means no effect
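Primary human leukocytes incubated 48 hr with anti-CD3 beads plus compound, without co-stimulation. Secreted IL-2 measured by HTRF (europium cryptate/d2 anti-IL-2 pair, 320 nm excitation, 665 nm emission).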
PTHR1 ag = PTHR1 (human) receptor agonism; 410,000 tested, 0.075% active; Potency, µM (top dose mostly 115 µM), without a hit: top-dose activation, hits mostly activators; Q03431; HEK293 GP2 PTHR1 cells, GloSensor cAMP luminescence, 1 h; further: potency means the concentration at half of the fitted maximal effect; nearly all actives have a fitted effect of over 55% in size
Target sequence (Q03431 whole entry, looked up): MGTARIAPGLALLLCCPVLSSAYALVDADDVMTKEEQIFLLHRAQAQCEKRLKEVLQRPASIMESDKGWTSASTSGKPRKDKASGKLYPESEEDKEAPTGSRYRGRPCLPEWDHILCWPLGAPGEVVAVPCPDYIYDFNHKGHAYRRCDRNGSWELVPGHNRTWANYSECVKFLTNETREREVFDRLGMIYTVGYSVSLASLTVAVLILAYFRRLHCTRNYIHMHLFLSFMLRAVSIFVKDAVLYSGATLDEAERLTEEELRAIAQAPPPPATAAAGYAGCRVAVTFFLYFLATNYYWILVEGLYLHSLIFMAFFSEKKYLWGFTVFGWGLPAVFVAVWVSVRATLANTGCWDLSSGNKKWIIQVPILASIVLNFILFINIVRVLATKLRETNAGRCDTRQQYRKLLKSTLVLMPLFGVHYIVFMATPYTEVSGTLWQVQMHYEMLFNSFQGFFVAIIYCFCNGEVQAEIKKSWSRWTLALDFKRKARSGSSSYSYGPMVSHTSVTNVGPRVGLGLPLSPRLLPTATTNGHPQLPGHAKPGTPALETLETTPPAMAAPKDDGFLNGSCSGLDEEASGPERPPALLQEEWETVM
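HEK-293-derived GP2 cells expressing PTHR1 and a GloSensor cAMP reporter, 3,000/well, plated overnight, given luciferin plus IBMX (each 0.5 mM as added) for 1 h at 37 °C, then compound for 1 h at 37 °C. Luminescence was read after 15 min at room temperature.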
Chronic BCR inh = chronic active BCR signaling inhibition | ABC-DLBCL IkBa-CBG/CBR reporter, luminescence ratio, 4 h | Potency, µM (doses to about 46.1 µM), for the others: at the top dose activity change, negative = inhibition, actives largely listed as inhibitors | 340,000 tested, 0.05% active | AID 493014; active means well fitted inhibition curve with a large enough effect in the signal ratio, with a control signal flat, not every such curve was filed as active; inconclusive means small, poorly fitted or top-dose-only effect, or effect the other way, or a change in a side signal; the % refers to the signal ratio;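 further: potency means the concentration at half of the fitted maximal effect; plate controls were basal doxycycline-induced cells for no effect and cells given 10 µM MG132 for full effect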
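TMD8 human ABC-DLBCL cells with doxycycline-inducible IκBα–green luciferase fusion and unfused red luciferase, in 0.5% FBS medium; compounds up to 46 uM, 4 h at 37C. Green/red luminescence ratio, filter-overlap corrected, fitted to concentration-response curves.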
* marks the source's active call; other numbers are inactive results; i = inactive; ? = inconclusive; . = no result shown; ! = a repeat was not active; [ ] = another dose, or the depositor's remark. Unless noted, the call rests on the fitted dose curve; in most records, active means well fitted curve in the direction sought with a large enough effect; inconclusive means small, poorly fitted or top-dose-only effect, or another doubt; inactive means no such curve, though single readings can be large; an effect the other way counts as inactive or inconclusive.

SMILES	Mito fusion yeast	IL-2 act	BRCA1 expr up	TCR activator	PTHR1 ag	Chronic BCR inh
CCCNC(=O)c1cc(C2CCCN(C(=O)C3CCCCC3)C2)on1 (stereo not drawn)	.	-1	8%	.	i	.
N/C(=N\OC(=O)c1cccc(F)c1)c1cccc([N+](=O)[O-])c1	1%	0	13µM*	-3%	i	?
COc1ccc2oc(-c3ccco3)cc(=O)c2c1	-10%	-3	6.3µM*	-9%	-15%	-1%
COc1ccc2nc(NC(=O)c3cc(C)oc3C)sc2c1	0%	0	5µM*	4%[46.1 µM]	i	?
Cn1cccc1C(=O)C(=O)Nc1cc(Cl)cc(Cl)c1	2%	-3	57%	-2%	i	-10%
CCOC(=O)c1ccccc1NC(=O)Cc1c(C(=O)O)c(C)cn1C	.	.	.	.	-4%	-11%
Cc1ccnc(Nc2nc(-c3ccc(O)cc3)cs2)c1	-4%	-1	?	.	-43%	?
COc1ccc(N=Nc2c(N)nn(C)c2N)cc1	.	0	2.5µM*	8%	i	.
O=C(NC1CCCCC1)NC1C2CC3CC(C2)CC1C3 (stereo not drawn)	0%	0	20%	0%	i	1%
COc1ccc(OC)c(NC(=O)C2CC(=O)N(Cc3ccco3)C2)c1 (stereo not drawn)	-1%	0	-3%	5%	-8%	2%
COc1ccc2cc(/C=N/O)c(Cl)nc2c1	4%	0	7.9µM*	1%	i	-1%
C1=Cc2ccccc2/C1=C\c1cc[cH-]c1.[Fe+2].c1cc[cH-]c1	.	.	6%	.	.	.
Oc1ccc(/C=N/Nc2ccc(C(F)(F)F)cn2)c(O)c1	10%	.	.	.	.	?
O=C(NCC(c1ccco1)N1CCc2ccccc21)C(=O)Nc1ccc(F)cc1F (stereo not drawn)	?	-3	-61%	2%	-19%	9.2µM*
CC(=O)CCC1CC(c2ccc(Cl)cc2)=NO1 (stereo not drawn)	-7%	0	?	3%	-51%	?
O=C(Nc1ccccc1Cl)c1ccccc1Cl	2%	-1	44%	0%	-6%[57.5 µM]	?
CCCCCc1ccc(-c2ccc(OC)cc2)nc1	9%	-1	8.9µM*	1%	-9%	?
O=c1[nH]cccc1-c1nc2ccccc2[nH]1	-1%	-1	8.9µM*	-10%	i	?
O=C(Cn1cc(SCc2ccccc2Cl)c2ccccc21)N1CCOCC1	20%	0	11µM*	1%[46.1 µM]	-22%	?
CN1CCCC1CCNc1ccc2oc3ccccc3c(=O)c2c1 (stereo not drawn)	6%	0	1.3µM*	-94%	-17%	?
CC(=O)Nc1cccc(C(=O)/C=C/c2cccs2)c1	10µM*	-5	-18%	-2%[46.1 µM]	-32%	?
CCOc1ccc(-c2cn3ccccc3n2)cc1[N+](=O)[O-]	-1%	-4	4µM*	0%[46.1 µM]	-2%	?
CCOc1ccccc1CNCc1c(C(=O)O)n(Cc2ccc(F)cc2)c2cc(C)ccc12	.	.	-7%	.	-1%	.
CN1OC[C@@H]2CN(Cc3ccccc3)[C@H](c3cccc(-c4ccc(C#N)cc4)c3)C[C@@H]21	.	0	-45%	-4%	-29%	.
CCOc1cccc(C2C=C(c3ccc4c(c3)OCO4)NC(c3ccc(Cl)cc3)N2)c1O (stereo not drawn)	.	.	-10%	.	.	.
SMILES	Mito fusion yeast	IL-2 act	BRCA1 expr up	TCR activator	PTHR1 ag	Chronic BCR inh
O=C(C[N+]1(CCO)CCOCC1)c1ccc2ccccc2c1	.	.	13%	.	.	.
COc1ccc(-n2nc(C(=O)NCC(=O)N3CCN(c4ccccc4F)CC3)c3ccccc3c2=O)cc1	2%	0	?	1%	-12%	-5%
Cc1ccc2nc(-c3ccc(C)c(NC(=O)COc4ccccc4Cl)c3)oc2c1	.	.	70%	.	.	.
Cn1cccc1C(=O)C(=O)Nc1cccc(Cl)c1Cl	7%	1	-38%	6%	-22%	-4%
O=C(c1ccco1)N1CCN(C(=O)c2ccc(-c3ccccc3Cl)o2)CC1	24%	1	8.9µM*	3%	-22%	?
CCNC(=S)Nc1ccc2ncoc2c1	-1%	1	10%	14%	i	-1%
c1ccc(CN2CCC3(CCCc4ccccc43)CC2)cc1	23µM*!	0	-21%	-3%	28%	0%
COC(=O)c1c(NC(=O)Cc2cccs2)sc(C(=O)NC2CCCCC2)c1C	.	1	3.2µM*	-2%	i	.
CCOc1ccccc1CNC(=O)c1cnn(-c2ccc(C)cc2)c1-n1cccc1	.	.	.	.	-57%	.
Nc1cccc(-c2nc3ccccc3[nH]2)c1	-1%	-1	10µM*	4%[46.1 µM]	-17%[57.5 µM]	?
CN(C)/C=C1\Oc2ccc3ccccc3c2C1=O	9%	1	7.1µM*	8%	-26%	?
Cc1cc(C)nc(SCC(=O)Nc2ccc3c(c2)OCO3)n1	-2%	2	-15%	2%	-26%	-1%
COc1ccccc1N1CCN(C(=O)c2sc3nc(C)nc(N4CCN(c5ccccn5)CC4)c3c2C)CC1	28µM*	-5	-78%	2%	i	?
Cc1cc(/C=C2/C(=O)N(C)C(=S)N2C)c(C)n1C1CC1	11%	2	11µM*	-3%	-33%	-3%
Cn1c(CO)cnc1SCC(=O)c1ccc(F)cc1	-4%	-3	10µM*	-2%	-5%	-4%
CC(C)CSc1nnc(N)s1	4%	0	12%	8%	i	10%
COCCn1c(SCC(=O)NC2CCCC(C)C2C)nc2ccccc2c1=O (stereo not drawn)	7%	-2	-35%	5%	-13%	4%
CCc1cc(=O)oc2c(C)c(OCC(=O)NCC3CCC(C(=O)O)CC3)ccc12 (stereo not drawn)	0%	0	2%	4%	17%	-26%
CCCCCSc1ncnc2c1sc1nc(N3CCOCC3)c3c(c12)CCCC3	.	.	.	.	i	.
Cc1cc(-c2ccccc2)c2c3c(c(-c4ccccc4)n2n1)c(=O)n(C)c(=O)n3C	4%	70*	0%	-10%	11%[57.5 µM]	-8%
CCN=C1NN=C(c2ccc(C)cc2)CS1	-5%	-2	2.2µM*	5%	-7%[57.5 µM]	?
O=C(Nc1ccccc1)Nc1cccc(C(F)(F)F)c1	-13%	-1	30%	5%	-18%	2%
